Source: PubChem (several laboratories)
Only some compounds are listed: those with a hit (about 3.1% of all), similar ones and a draw of the others.
ATG4B inhibitor: ATG4B (human) cysteine protease inhibition; Q9Y4P1; ATG4B cleavage of LC3-PLA2, NBD-HPC fluorescence, 1 h; hit rate 0.51% among 340,000; inhibition, % at 8.33 µM; AID 504462; in the data active = inhibition above about 40%
MEKK2 WT-MEK5: raises or lowers MEK5 binding to wildtype human MEKK2 PB1 domain; Q9Y2U5; bead flow cytometry, Alexa488-MEK5 binding to MEKK2 WT; actives lie on both sides; binding response (% of control), % at 10 µM; hit rate 1.1% among 290,000; AID 1531; in the data active = binding response below about 67% or above about 130%
PREPL inhibitor: inhibits the human prolyl oligopeptidase-like enzyme; Q4J6C6; recombinant PREPL, fluorescence polarization activity-based probe; inhibition, % at 5.96 µM; hit rate 0.68% among 320,000; in the data active = inhibition above about 43%;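 also: 0% = enzyme with DMSO and 100% = wells lacking enzyme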
Target sequence (Q4J6C6 whole entry, looked up): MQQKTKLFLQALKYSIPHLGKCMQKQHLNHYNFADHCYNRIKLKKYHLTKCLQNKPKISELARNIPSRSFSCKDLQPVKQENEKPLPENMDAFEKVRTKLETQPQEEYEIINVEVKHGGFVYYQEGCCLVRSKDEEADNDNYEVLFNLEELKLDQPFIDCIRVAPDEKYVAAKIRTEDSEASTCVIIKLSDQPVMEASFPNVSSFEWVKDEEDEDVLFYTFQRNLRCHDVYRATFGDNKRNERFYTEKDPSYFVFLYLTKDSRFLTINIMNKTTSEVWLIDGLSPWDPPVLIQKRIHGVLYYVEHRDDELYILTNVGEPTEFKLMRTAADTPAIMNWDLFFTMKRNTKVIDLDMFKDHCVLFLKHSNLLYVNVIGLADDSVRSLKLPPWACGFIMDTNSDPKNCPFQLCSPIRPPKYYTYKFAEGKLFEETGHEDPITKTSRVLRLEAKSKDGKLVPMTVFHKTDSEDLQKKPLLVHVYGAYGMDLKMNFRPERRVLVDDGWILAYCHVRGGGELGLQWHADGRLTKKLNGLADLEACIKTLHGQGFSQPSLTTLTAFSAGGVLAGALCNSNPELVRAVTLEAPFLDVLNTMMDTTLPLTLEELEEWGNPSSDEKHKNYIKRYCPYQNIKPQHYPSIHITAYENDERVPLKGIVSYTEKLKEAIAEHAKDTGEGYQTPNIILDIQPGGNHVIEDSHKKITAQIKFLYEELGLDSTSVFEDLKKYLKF
MEKK3 PB1 HTS: modulators (inhibitors or enhancers) of MEK5 binding to human MEKK3 PB1 domain; bead-based flow cytometry, Alexa488-MEK5 binding to MEKK3; actives lie on both sides; 0 = blocked by unlabeled MEK5, 100 = vehicle; binding response (% of control), % at 10 µM; hit rate 1.4% among 290,000;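 active = binding response more than 3 SD above or below the average of its plate-row segment, actives on both sides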;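 also: Alexa488 bead fluorescence after subtracting the streptavidin-only scavenger bead signal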
UBC13 inh: inhibitors of human UBC13 polyubiquitin chain formation. P61088. TR-FRET. inhibition, % at 20 µM. hit rate 0.47% among 330,000; in the data active = inhibition above about 45%, passing the limit was not always enough
MEKK2mut PB1 HTS: signal of MEK5 binding to mutant human MEKK2 PB1 domain. bead flow cytometry, Alexa488-MEK5 binding to MEKK2 mutant. percent response, % at 10 µM. hit rate 0.35% among 290,000; in the data active = percent response above about 24%, passing the limit was not always enough
MEKK2wt confirm: raises or lowers MEK5 binding to wildtype human MEKK2, retest; shares compounds with MEKK3 PB1 HTS; bead flow cytometry, Alexa488-MEK5 binding to MEKK2 WT; actives lie on both sides; hit rate 2.4% among 5,900; AID 1892; binding response (% of control), % at 10 µM; in the data active = binding response below about 16% or above about 210%; inactive = in between
MEKK2mut confirm: signal of MEK5 binding to mutant human MEKK2, retest. shares compounds with MEKK3 PB1 HTS. bead flow cytometry, Alexa488-MEK5 binding to MEKK2 mutant. percent response, % at 10 µM. hit rate 2% among 5,900; in the data active = percent response mostly above about 71%, no sharp cut-off; inactive = mostly below about 38%;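 also: higher means compound restores mutant binding toward wildtype level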
MEKK3-MEK5 inh: confirmation of inhibitors of MEK5 binding to human MEKK3; shares compounds with MEKK3 PB1 HTS; bead flow cytometry, Alexa488-MEK5 binding to MEKK3; hits give low values; binding response (% of control), % at 10 µM; hit rate 1.8% among 5,900; AID 1894;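 active = binding response below 72% of control, or above a set upper limit, though filed actives all read lower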;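 also: 100% = DMSO only wells and 0% = binding blocked by excess unlabeled MEK5; lower values mean stronger disruption of MEK5 binding to MEKK3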
Casp3 UBC13 ctr: inhibits human caspase-3 in UBC13 counter-screen; AID 488856; Recombinant caspase-3, Caspase-Glo 3/7 luminescence, 60 min; shares compounds with UBC13 inh; inhibition, % at 20 µM; hit rate 4% among 1,400;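 active = mean inhibition across replicates above about 26%, limit read from the data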;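 also: plate controls were DMSO with caspase-3 for no effect and DMSO wells lacking enzyme for full effect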
UBC13 confirm: confirmation of human UBC13 polyubiquitin inhibitors. shares compounds with UBC13 inh. inhibition, % at 10 µM. hit rate 68% among 1,400. UBC13 polyubiquitination, TR-FRET, biochemical; in the data active = inhibition above about 45%
The depositor's hits bear a star; x = not tested or not shown.

SMILES	ATG4B inhibitor	MEKK2 WT-MEK5	PREPL inhibitor	MEKK3 PB1 HTS	UBC13 inh	MEKK2mut PB1 HTS	MEKK2wt confirm	MEKK2mut confirm	MEKK3-MEK5 inh	Casp3 UBC13 ctr	UBC13 confirm
COc1cc(C(=O)N/C(=C/c2ccc(F)cc2)C(=O)NC(C(=O)O)c2ccccc2)cc(OC)c1OC (stereo not given)	1.1	104.0	6.8	106.0	-7.1	-1.0	x	x	x	x	x
CC1CC1C(=O)OCC(=O)Nc1ccc2[nH]c(=O)[nH]c2c1 (stereo not given)	-2.3	101.0	2.6	97.0	6.9	1.0	x	x	x	x	x
CN(C)CCCN(C(=O)COc1ccc(Cl)cc1)c1nc2ccc(F)cc2s1	-3.6	122.0	-27.8	103.0	14.5	2.0	x	x	x	x	x
CCN1CCN(Cc2ccc(NC(=O)c3cc(NC(=O)c4cncc(-c5cccs5)c4)cc(OC)c3)cc2C(F)(F)F)CC1	-1.8	362.0*	-38.2	118.0	102.2*	133.0*	245.0*	193.0*	113.0	-6.7	90.7*
CCCCCCOc1ccc(/C(C)=N/NC2=NCCN2)cc1[N+](=O)[O-]	4.2	203.0*	10.6	109.0	93.7*	46.0	226.0*	68.0	112.0	-8.9	97.8*
CCCn1c(O)c(C=Nc2ccccc2)sc1=S	21.7	82.0	10.0	100.0	5.4	-7.0	x	x	x	x	x
CCS(=O)(=O)C1=NN2C(=N)/C(=C\c3ccc(OS(=O)(=O)c4ccccc4)cc3)C(=O)N=C2S1	36.5	93.0	-3.0	97.0	-18.7	-3.0	x	x	x	x	x
c1ccc(CNc2nc(NCc3ccccc3)c3ccccc3n2)cc1	11.8	262.0*	29.0	106.0	75.1*	140.0*	256.0*	116.0*	113.0	-1.3	91.7*
CC(NC(=O)C(C)N1CCN(S(=O)(=O)c2ccccc2)CC1)c1ccccc1 (stereo not given)	-4.0	x	18.9	x	-11.2	x	x	x	x	x	x
COc1ccc(-c2nnn(CC(=O)Nc3ccc4c(c3)OCCO4)n2)cc1OC	-40.8	x	1.4	x	-1.3	x	x	x	x	x	x
CCN1CCN(Cc2ccc(NC(=O)c3ccc(C)c(NC(=O)c4c[nH]c5cc(C(F)(F)F)ccc5c4=O)c3)cc2C(F)(F)F)CC1	23.1	199.0*	-16.1	115.0	107.5*	83.0*	224.0*	131.0*	93.0	-4.6	100.0*
O=C1CC(C(=O)Nc2ccccc2)S/C(=N\NC(=O)c2ccccc2Cl)N1 (stereo not given)	0.7	103.0	-6.8	107.0	1.5	3.0	x	x	x	x	x
Cc1cc(NC(=O)c2cccc([N+](=O)[O-])c2)n(-c2ccccc2)n1	-0.1	99.0	0.5	101.0	19.9	1.0	x	x	x	x	x
Cc1ccccc1OCC(O)CN1CCN(CCN2C(=O)c3cccc4cccc(c34)C2=O)CC1 (stereo not given)	-27.4	111.0	-17.1	137.0*	50.4*	1.0	132.0	15.0	106.0	-0.3	76.2*
CCN(CC)CCNC(=O)c1cc2c(s1)-c1ccccc1SC2	2.0	146.0*	-13.1	107.0	50.5*	25.0*	129.0	13.0	105.0	-4.2	53.4*
CC1(C)Cc2[nH]c3ccccc3c2C(C)(C)N1	-3.6	107.0	8.8	109.0	9.4	12.0	x	x	x	x	x
C=CCc1ccccc1OCC(O)CN1CCN(CCN2C(=O)c3cccc4cccc(c34)C2=O)CC1 (stereo not given)	12.7	193.0*	10.0	111.0	59.0*	23.0	155.0	17.0	105.0	-4.3	96.8*
CCCCN=CC1=C(O)CC(c2ccccc2)CC1=O (stereo not given)	-6.1	109.0	-1.0	112.0	-1.6	2.0	x	x	x	x	x
